Entries with a potency or affinity are not part of this list.
These molecules were tested on Escherichia coli. Details: Concentration 32 ug.mL-1;; ASSAY_TEST Inhibition of Bacterial Growth; detection method Absorption (OD600); MEDIA CAMHB; plate type 384well; NBS; CORNING #3640; time 18 hr.
In the case of Cn1c(=O)c2ccc(C(=O)NC3CCCC3)cc2n2c(SCc3c(F)cccc3Cl)nnc12, the Inhibition is reported as 0.61%.
For COc1ccc(NC(=O)c2ccc3nn(CC(=O)Nc4ccc(C(C)C)cc4)c(=O)n3c2)cc1, the Inhibition was -3.43%.
For Cc1ccc(-n2ccn3c(SCC(N)=O)nnc3c2=O)cc1C, the Inhibition was 0.16%.
In the case of CCOC(=O)c1ccc(NC(=O)Cn2nc3ccc(C(=O)Nc4cccc(C)c4)cn3c2=O)cc1, the Inhibition is reported as -4.77%.
With CC(C)CCn1c(=O)c2sccc2n2c(=O)n(Cc3ccccc3Cl)nc12 the Inhibition was 1.09%.
COc1ccc(NC(=O)Cn2nc3ccc(-c4ccc(Cl)cc4)nn3c2=O)cc1 showed an Inhibition of -4.11%.
Work on O=C(Cn1nc2ccc(SCc3ccc(Cl)cc3)nn2c1=O)NCc1ccc2c(c1)OCO2 yielded an Inhibition of -11.22%.
Work on COc1ccccc1NC(=O)Cn1c(=O)c2nnc(C(C)C)n2c2ccccc21 yielded an Inhibition of -0.08%.
For CCOc1ccc(NC(=O)Cn2nc3c4cc(-c5ccc(Cl)cc5)nn4ccn3c2=O)cc1, the Inhibition was -4.33%.
Cc1ccc(-c2cc3c4nn(CC(=O)N5CCN(c6ccc(F)cc6)CC5)c(=O)n4ccn3n2)cc1C was tested, and the Inhibition was 1.43%.
Work on CCCCc1ccc(NC(=O)Cn2c(=O)c3nnc(C(C)C)n3c3ccccc32)cc1 yielded an Inhibition of 1.92%.
CC(C)c1nnc2c(=O)n(CC(=O)Nc3ccc(F)cc3F)c3ccccc3n12 showed an Inhibition of 2.42%.
Work on CCOc1ccc(-n2ccn3c(SCC(=O)Nc4ccc5c(c4)OCCO5)nnc3c2=O)cc1 yielded an Inhibition of -9.56%.
For CC(C)c1ccc(Cn2c(=O)c3sccc3n3c(SCc4cccc(C(F)(F)F)c4)nnc23)cc1, the Inhibition was 1.07%.
In the case of Cc1ccc(NC(=O)Cn2nc3c4cc(-c5ccc(Cl)cc5)nn4ccn3c2=O)cc1C, the Inhibition is reported as 3.51%.
CCc1nnc2c(SCC(=O)Nc3cccc(C(C)=O)c3)nc3ccccc3n12 gave an Inhibition of 4.71%.
CC(C)c1nnc2c(=O)n(CC(=O)Nc3ccc4c(c3)OCO4)c3ccccc3n12 showed an Inhibition of -3.49%.
Cc1ccc(CN(c2ccc(F)cc2)S(=O)(=O)c2ccc3nnc(C)n3c2)cc1 gave an Inhibition of -18.59%.
Cc1ccc(N(Cc2cccc(C)c2)S(=O)(=O)c2cccn3c(C)nnc23)cc1 was tested, and the Inhibition was -15.69%.
COc1ccc(-c2cc3c4nnc(SCC(=O)Nc5cccc(Cl)c5C)n4ccn3n2)cc1 was tested, and the Inhibition was -11.64%.
CC(C)CCNC(=O)CSc1nnc2c(=O)n(Cc3ccc(F)cc3)ccn12 was tested, and the Inhibition was -0.48%.
Work on CC(C)c1ccc(NC(=O)Cn2nc3ccc(SCc4ccc(Cl)cc4)nn3c2=O)cc1 yielded an Inhibition of -6.33%.
Molecule CCOc1ccc(NC(=O)Cn2c(=O)c3nnc(C(C)C)n3c3ccccc32)cc1 has an Inhibition of 5.76%.
Cc1ccc(Oc2nc3ccccc3n3c(=O)n(CC(=O)Nc4ccccc4C(F)(F)F)nc23)cc1 gave an Inhibition of 1.07%.
For CCCN(C)c1nccn2c(=O)n(CC(=O)Nc3cccc(C(F)(F)F)c3)nc12, the Inhibition was 3.02%.
Cc1ccc(Oc2nccn3c(=O)n(CC(=O)Nc4ccc(Br)cc4)nc23)cc1 showed an Inhibition of -5.29%.
O=c1c2nnc(-c3cccc([N+](=O)[O-])c3)n2ccn1-c1ccc(F)cc1 showed an Inhibition of -1.02%.
Work on CCOC(=O)c1ccc(NC(=O)Cn2nc3ccc(S(=O)(=O)C(C)(C)C)nn3c2=O)cc1 yielded an Inhibition of -4.95%.
In the case of COc1ccc(NC(=O)CSc2nnc3ccc(C(=O)Nc4cccc(F)c4)cn23)cc1, the Inhibition is reported as 3.37%.
For COc1ccc(-c2cc3c4nnc(SCC(=O)Nc5ccc(C#N)cc5)n4ccn3n2)cc1, the Inhibition was -6.47%.
Cc1nnc2c(=O)n(CC(=O)NC3CCCC3)c3ccccc3n12 showed an Inhibition of -6.29%.
COc1cccc(Oc2nccn3c(=O)n(CC(=O)Nc4ccc5c(c4)OCCO5)nc23)c1 was tested, and the Inhibition was -8.9%.
Work on O=C(Cn1nc2c(Sc3ccccc3)nccn2c1=O)Nc1cccc(Cl)c1F yielded an Inhibition of -0.62%.
In the case of C=Cc1ccc(CSc2nnc3c(=O)n(-c4ccc(Br)cc4)ccn23)cc1, the Inhibition is reported as -8.25%.
Molecule Cc1ccc(NC(=O)Cn2c(=O)c3nnc(C)n3c3ccccc32)cc1C has an Inhibition of 0.02%.
Work on Cc1cccc(-c2nc(CSc3nc4ccccc4n4c(C)nnc34)c(C)o2)c1 yielded an Inhibition of 1.23%.
COc1cccc(Oc2nccn3c(=O)n(CC(=O)NC4CCCCC4)nc23)c1 gave an Inhibition of -4.58%.
With Cc1cccc(CSc2nnc3c(=O)n(-c4ccc(Br)cc4)ccn23)c1 the Inhibition was 1.19%.
Cc1ccc(-n2ccn3c(=O)n(Cc4c(F)cccc4Cl)nc3c2=O)cc1C showed an Inhibition of -0.86%.

Source: ChEMBL document CHEMBL4513146, “CO-ADD screening of Karazin Kharkiv National University (Ukraine) compounds”
